From PubChem BioAssay AID651871 (Sanford-Burnham Center for Chemical Genomics, 2012) come the findings set out here.

This assay deals with HL-1. Briefly: protection of cardiomyocytes from stress damage, SAR follow-up, cell-based, panel, H9c2 and HL-1, ATP luminescence, set 2 (AID 651871).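 Also: cells exposed to stressor for 2 h before ATP readout; reference of the scale not given here.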 As to conditions: H9c2/HL-1 cardiomyocytes, 2-deoxyglucose stress, with 2-deoxyglucose, run 16, at 79 µM (top of the series).
For `COc1ccc2c(c1OC)C(=O)N1c3ccccc3C(=O)N(Cc3cccc(Cl)c3Cl)C21` (stereo not drawn), the activity (protection/inhibition) was -9.37%.
For `CCOC(=O)c1cccc(NC(=O)CNC(=O)c2cc(-c3cc(OC)c(OC)c(OC)c3)nc3ccccc23)c1`, the activity (protection/inhibition) was found to be 130%.
The same measure for `COc1ccc2nc(-c3cc(OC)c(OC)c(OC)c3)cc(C(=O)NCC(=O)Nc3ccc(C(C)=O)cc3)c2c1`: 84.4%.
